Sensor-assay potency score (higher = more potent) data for 40 sequences are collected here from the OligoGym collection.
Note: reference of the scale not given here.

The target in the first assay is HLA-DRA. The assay can be described thus: pooled miR-30 sensor sort-seq; sequence = guide strand. The settings on record: shRNA.
In turn, TTCGTGAGCACAGTTACCTCTG returned a sensor-assay potency score (higher = more potent) of 0.227.

Turning to TTAGAGTACGGAGCAATCGAAG, the sensor-assay potency score (higher = more potent) was -1.52.

TTGTCTATGAAACAGATGAGGA: the sensor-assay potency score (higher = more potent) is -0.94.

For the sequence TCAAACATAAACTCGCCTGATT, the sensor-assay potency score (higher = more potent) is -0.205.

In the case of TACCTCTGGAGGTACATTGGTG, the sensor-assay potency score (higher = more potent) is -0.943.

Another assay has as its target HMGB2. Described as above. Conditions: shRNA.
TATCTTTGGCTGACTGCTCAGA had a sensor-assay potency score (higher = more potent) of -0.772.

TTCTGGTTCGTTCTTCTTCTTT showed a sensor-assay potency score (higher = more potent) of -0.774.

In the case of TTCAAACTTCGACTTCTCCTTT, the sensor-assay potency score (higher = more potent) stood at 0.655.

In turn, TTTCTTCTTGTGCTCTTCCCGG registered a sensor-assay potency score (higher = more potent) of -1.12.

TTTAGGAACATTCAACATCAGA came in with a sensor-assay potency score (higher = more potent) of -0.879.

In turn, TTTGCAGACATGGTCTTCCATC returned a sensor-assay potency score (higher = more potent) of -0.617.

With TTAGCTTAGCTGCTTTCTGTTC, the sensor-assay potency score (higher = more potent) was -0.873.

As to TTCTTCTTCTTTGAGCCTGTTG, the sensor-assay potency score (higher = more potent) was -0.484.

TTCTTCTTGTGCTCTTCCCGGC showed a sensor-assay potency score (higher = more potent) of -0.526.

TTTAGCTTAGCTGCTTTCTGTT gave a sensor-assay potency score (higher = more potent) of -0.377.

TTTAGGAGCATTGGGGTCCTTT yielded a sensor-assay potency score (higher = more potent) of -0.857.

Another assay deals with HMGN1. Described as above. Conditions: shRNA.
In the case of TTGGTTAGCCACTTCGGCCTGT, the sensor-assay potency score (higher = more potent) was 0.684.

The sequence TTATCCTTCGCTGCTGCCTTTT gave a sensor-assay potency score (higher = more potent) of -1.55.

Sequence TTAGCTGACAACCGCGCCGATC had a sensor-assay potency score (higher = more potent) of -1.18.

Regarding TTTAGTTTCTTGGTTAGCCACT, the sensor-assay potency score (higher = more potent) is -0.724.

In turn, TTCGCTTCCACTTTTGCAGGAG registered a sensor-assay potency score (higher = more potent) of 0.413.

As to AAGATTTATCCTTCGCTGCTGC, the sensor-assay potency score (higher = more potent) was -0.0749.

Take TACCAAAAAATAAACAACCAGC: the sensor-assay potency score (higher = more potent) is -1.01.

With TTGATAAAAATATTCCTCTGGA, the sensor-assay potency score (higher = more potent) is 0.157.

For the sequence TAGGATATAAAAACTAACCCCC, the sensor-assay potency score (higher = more potent) was -0.107.

Consider TTTAGCTGACAACCGCGCCGAT, for which the sensor-assay potency score (higher = more potent) was -0.654.

Sequence TTCTTGGTTAGCCACTTCGGCC yielded a sensor-assay potency score (higher = more potent) of -1.77.

For the sequence TAAGTCTTCTTTAGTTTCTTGG, the sensor-assay potency score (higher = more potent) was 0.158.

The target of another assay is HMOX1. The assay is described as above. The settings on record: shRNA.
In the case of AAACACAAGACACAACATCTTT, the sensor-assay potency score (higher = more potent) is -0.747.

TCTTCTATCACCCTCTGCCTGA returned a sensor-assay potency score (higher = more potent) of -0.665.

TCATGAACTCAGCATTCTCTGC showed a sensor-assay potency score (higher = more potent) of -0.85.

Sequence TTGAGCAGGAACGCAGTCTTGG returned a sensor-assay potency score (higher = more potent) of -0.286.

TTGCACTTTGTTGCTGGCCCGC showed a sensor-assay potency score (higher = more potent) of -1.2.

TATAAAAACAACAGAACACAAC yielded a sensor-assay potency score (higher = more potent) of -1.08.

In turn, TTGCGGTGCAGCTCTTCTGGGA returned a sensor-assay potency score (higher = more potent) of -0.856.

TTGAACTTGGTGGCACTGGCAA registered a sensor-assay potency score (higher = more potent) of -0.865.

TACAGCAACTGTCGCCACCAGA registered a sensor-assay potency score (higher = more potent) of -0.902.

In the case of TAGGGGATGACCTCCTGCCAGC, the sensor-assay potency score (higher = more potent) was -1.69.

As for TAGAGCTGCTTGAACTTGGTGG, the sensor-assay potency score (higher = more potent) amounted to 0.136.

TCTTCTGGGAAGTAGACAGGGG yielded a sensor-assay potency score (higher = more potent) of -0.217.
